The full ranking holds about 33,000 sequences; the median of “e-score” is about -0.038, and the highest 2% start at about 0.33. For the sample, the highest values were picked, then their nearest neighbours and some sequences at random.

This experiment concerns the target T1, GST-Rok-C97-191 (Bacillus subtilis subsp. subtilis str. …, UniProt O34857 97-191).
T1 sequence: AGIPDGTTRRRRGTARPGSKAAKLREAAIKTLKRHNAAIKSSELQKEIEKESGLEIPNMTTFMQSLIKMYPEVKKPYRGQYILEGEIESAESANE
The experiment is described as follows: protein binding microarray; Rok is a gene silencer of Bacillus subtilis; high values mean tight binding. As to conditions: protein: recombinant; tags: GST (pTH5325, pDEST15-Magic modified); dsDNA, one strand shown. The method, boiled down:
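Every oligonucleotide joins a 25-mer constant primer to a 35-mer variable part drawn from a de Bruijn sequence of order 10, so each non-palindromic 8-mer appears at least 32 times and each palindromic 8-mer 16 times. The preference for every 8-mer is reported as a unitless, rank-based enrichment score (E-score). This score spans 0.5 for the most favored 8-mer to −0.5 for the most disfavored.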
Take CAAGAAAC: the binding signal was 0.224 E-score.
For CTAATTAA, the binding signal was found to be 0.275 E-score.
The result for CAATCTAG reads 0.206 E-score; that for GATAACGA, 0.0698 E-score; that for TCTAATAA, 0.105 E-score.
On to CATTTTTA, for which the binding signal worked out at 0.184 E-score.
Consider GCGATGCC, for which the binding signal is -0.131 E-score.
ACGTATAC: the binding signal amounted to 0.137 E-score.
Regarding ATAATTAT, the binding signal turned out to be 0.137 E-score.
Take CAAAGTAC: the binding signal was found to be -0.0306 E-score.
As to ATAGTTCG, the binding signal was determined as 0.354 E-score.
The result for ATAGTAGG reads 0.329 E-score; that for AGCTCGTC, -0.149 E-score; that for ATCTATAG, 0.295 E-score.
With CAGCCCTG, the binding signal is -0.157 E-score.
For ACCAGGCG, the binding signal was -0.1 E-score.
With GGTATAAC, the binding signal came to 0.266 E-score.
In the case of AGAGTAGG, the binding signal was determined as -0.15 E-score.
ATGATACG: the binding signal was determined as 0.141 E-score.
As to ATTCTACA, the binding signal is 0.382 E-score.
In the case of AGCAATTG, the binding signal is 0.332 E-score.
AGTAAAGA: the binding signal worked out at 0.0717 E-score.
As for AGTAGAGA, the binding signal amounted to 0.206 E-score.
Consider AACTAACT, for which the binding signal came out at 0.352 E-score.
Consider AGATGTAG, for which the binding signal amounted to 0.331 E-score.
The result for GACTACGA reads 0.0584 E-score; that for GTTGTATA, 0.351 E-score; that for GGAATGCA, -0.0343 E-score.
For the sequence GCGACCCA, the binding signal is 0.134 E-score.
Turning to TACTGCTA, the binding signal turned out to be 0.334 E-score.
For ACTCATCG, the binding signal came to 0.0111 E-score.
On to CTGAGTCA, for which the binding signal was -0.156 E-score.
For the sequence AAAGGATG, the binding signal was -0.047 E-score.
For ACCCACGT, the binding signal turned out to be -0.188 E-score.
Consider TACGACAA, for which the binding signal worked out at 0.151 E-score.
AAAGGTAG: the binding signal was 0.316 E-score.
Take AATCTAGG: the binding signal was 0.171 E-score.
As to CGGGACTA, the binding signal is 0.0767 E-score.
GTCCAATA: the binding signal stood at 0.0328 E-score.
The result for CTATACTC reads 0.173 E-score; that for GCTAGGTA, 0.145 E-score; that for CTAGCAAC, 0.222 E-score.
Take AAACTACT: the binding signal is 0.464 E-score.
In the case of TCTAGTAA, the binding signal was determined as 0.265 E-score.
The result for AAACTACA reads 0.387 E-score.
Regarding CCCGGTAG, the binding signal amounted to -0.134 E-score.
ATAATACC: the binding signal was 0.197 E-score.
Regarding CGTGCAGC, the binding signal stood at -0.0438 E-score.
The result for TGCCTGAA reads -0.0885 E-score; that for AGTATATA, 0.428 E-score.
Turning to AGTTGAGA, the binding signal was 0.111 E-score.
For AGCTACTA, the binding signal is 0.378 E-score.
ATATTACA: the binding signal is 0.304 E-score.
Regarding CAATGAAA, the binding signal was -0.098 E-score.
In the case of GATCTATA, the binding signal is 0.305 E-score.
In the case of CAAAGAAC, the binding signal worked out at 0.232 E-score.
Turning to AGAAAAGC, the binding signal turned out to be 0.217 E-score.
For ACACTGGT, the binding signal was found to be 0.0216 E-score.
As for ACTCCTTA, the binding signal came to 0.00627 E-score.
Take ATGAATCA: the binding signal came out at -0.0987 E-score.
Consider AATCTACC, for which the binding signal amounted to 0.447 E-score.
CTAAGCGA: the binding signal was -0.171 E-score.
GGGTAATA: the binding signal amounted to 0.272 E-score.
As to ACTATCGA, the binding signal was 0.348 E-score.
For AGATATCC, the binding signal is 0.00982 E-score.
For the sequence AAACTCCG, the binding signal is 0.115 E-score.
For the sequence AGTTCTAA, the binding signal came to 0.142 E-score.
The result for GATATAGC reads 0.0553 E-score; that for CTTATACA, 0.263 E-score.
The result for ACTATAGT reads 0.411 E-score.
For GCTAACCA, the binding signal was found to be -0.102 E-score.
Regarding GATCTACA, the binding signal came to 0.29 E-score.
Regarding CTATAATA, the binding signal is 0.34 E-score.
The result for CGATATTA reads 0.286 E-score.
Turning to AGCCGTTA, the binding signal turned out to be 0.0336 E-score.
Take GAGTTTAA: the binding signal is 0.0511 E-score.
Take ACATCGCG: the binding signal was determined as 0.139 E-score.
As for GATATATA, the binding signal came to 0.358 E-score.
Consider AAATTTCT, for which the binding signal is 0.203 E-score.
The result for TATGACGA reads 0.0683 E-score; that for GAATAATC, -0.0939 E-score.
The result for AAAAAATG reads -0.032 E-score; that for GTATATAA, 0.285 E-score; that for AATTGGTA, 0.331 E-score.
The result for CGCTTTGA reads -0.0415 E-score; that for GCGCCGGA, -0.0972 E-score.
For CGTGGTAG, the binding signal is 0.206 E-score.
Regarding CATTCTAC, the binding signal came to 0.384 E-score.
Regarding GCTTGAAC, the binding signal is -0.0848 E-score.
On to AACTATAT, for which the binding signal was 0.415 E-score.
For the sequence CATAGTTC, the binding signal was 0.168 E-score.
Consider GAAATTAA, for which the binding signal stood at 0.278 E-score.
As to AAGAGTAG, the binding signal came out at 0.212 E-score.
For the sequence CTTATATA, the binding signal came out at 0.321 E-score.
The result for GTAGTAGA reads 0.368 E-score; that for AAAATTTA, 0.282 E-score.
Take TAGGTAGA: the binding signal was 0.386 E-score.
Turning to TAACTAGA, the binding signal was found to be 0.247 E-score.
Regarding CAGAGAGA, the binding signal was -0.071 E-score.
The result for CATCATAG reads 0.00873 E-score; that for CGACTTGA, 0.0696 E-score; that for AATGTATA, 0.35 E-score.
The result for AAATACCG reads 0.37 E-score.
Regarding ACACTAGA, the binding signal turned out to be 0.179 E-score.
Take TGCGGCAA: the binding signal is 0.0751 E-score.
With AATGTATC, the binding signal is 0.187 E-score.
ATAATAAG: the binding signal was found to be 0.331 E-score.
As to AAATCTTC, the binding signal is 0.0559 E-score.
The result for ACGCGCAT reads -0.158 E-score; that for GGAATCAC, -0.0168 E-score; that for GAATTCTA, 0.363 E-score.
Turning to ACCTACTG, the binding signal amounted to 0.238 E-score.
Take GAAATGTA: the binding signal stood at 0.329 E-score.
Consider CTTACCAA, for which the binding signal was determined as 0.0678 E-score.
With AAGACCAA, the binding signal was -0.0146 E-score.
With ATTTAAAA, the binding signal is -0.0263 E-score.
On to ATAGATTC, for which the binding signal was 0.34 E-score.
For TTATATAA, the binding signal was found to be 0.384 E-score.
In the case of CGAACTAA, the binding signal came out at 0.135 E-score.
As for CATTGTAC, the binding signal stood at 0.109 E-score.
The result for ACATCTTC reads 0.0581 E-score; that for AAGGTTGA, 0.063 E-score.
Take ATGGTGAA: the binding signal was 0.0706 E-score.
GTATAGAA: the binding signal stood at 0.278 E-score.
For the sequence CTGAAAAG, the binding signal worked out at 0.0606 E-score.
Regarding AAGTAGCA, the binding signal amounted to 0.259 E-score.
Take CAATCTAA: the binding signal was determined as 0.232 E-score.
AAATCTAT: the binding signal amounted to 0.4 E-score.
As to ATAGTACC, the binding signal was 0.254 E-score.
Consider CGTTGGAG, for which the binding signal worked out at -0.19 E-score.
Regarding CGAAACTC, the binding signal is 0.0357 E-score.
Turning to GTAGCTAA, the binding signal worked out at 0.346 E-score.
Take ACCTACCG: the binding signal came to 0.148 E-score.
In the case of AAATTTTA, the binding signal was determined as 0.374 E-score.
The result for GAGTACTA reads 0.0418 E-score; that for CATCTATC, 0.201 E-score.
ACAACCAA: the binding signal was 0.0769 E-score.
The result for GCTCGTCA reads -0.151 E-score; that for ACTACTCA, 0.265 E-score; that for CTAATTTA, 0.305 E-score.
With CAAATTAG, the binding signal came to 0.044 E-score.
As to GCTACTCA, the binding signal worked out at 0.0267 E-score.
For CTACTAAG, the binding signal was 0.261 E-score.
With AATGATGA, the binding signal is 0.00727 E-score.
Regarding AATGGTAT, the binding signal was found to be 0.328 E-score.
The result for ACAATTTG reads 0.104 E-score; that for AAGTCTAG, 0.0844 E-score; that for AATTCTAT, 0.286 E-score.
The result for ATTTACTG reads 0.319 E-score; that for ATACTACG, 0.273 E-score.
The result for CAATAGTA reads 0.33 E-score; that for GAGATATA, 0.301 E-score; that for GAATCGCC, 0.00133 E-score.
Regarding CTTTGTCC, the binding signal is -0.101 E-score.
In the case of ACTGTTGC, the binding signal is 0.119 E-score.
The result for ATAATTCA reads 0.245 E-score.
For the sequence GCAACATA, the binding signal was found to be 0.217 E-score.
AACAGCGT: the binding signal is -0.0978 E-score.
Take AAGAAGTG: the binding signal is 0.201 E-score.
The result for AAATTCTC reads 0.0486 E-score; that for GTGAGATA, 0.0844 E-score; that for AATAGGGT, 0.0409 E-score.
Turning to GAAAGTAC, the binding signal came to 0.35 E-score.
As for AAATGCCC, the binding signal was 0.00515 E-score.
The result for CGCTTTCC reads -0.13 E-score; that for ATATATAA, 0.449 E-score; that for AAAAACTA, 0.426 E-score.
In the case of TAGTCAAA, the binding signal was 0.158 E-score.
The result for AGATATAC reads 0.221 E-score.
The result for AACATCCG reads 0.0335 E-score; that for GAAATCTA, 0.383 E-score.
For the sequence CTTCATTA, the binding signal amounted to 0.0438 E-score.

For the origin of these results see PMC6212790, “How bacterial xenogeneic silencer rok distinguishes foreign from self DNA in its resident genome”.
